In PubChem BioAssay (NCATS):
Records with an inconclusive call do not appear. Activity calls are given as the source filed them. Calls come from the whole dose curve; as a rule, active = well fitted inhibition curve with a large enough effect; inconclusive = small, poorly fitted or top-dose-only effect; inactive = flat fitted curve, though single readings scatter.

Columns and labels:
[1] = test system: CRL-7250; test: Cytotoxic Profiling of Annotated Libraries Using Quantitative High-Throughput Screening (AID 1296008); details: Five cell lines viability, CellTiter-Glo ATP luminescence, 48-72 h; hits give low values; for max response: % is set by controls: 0 for no effect and ±100 for the full control effect
Summary of the method: (§1)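 Compounds were pin-transferred onto cells and incubated 48 or 72 hr at 37 degree Celsius, 95% humidity. CellTiter-Glo was added, plates sat 10 min at room temperature, then ATP-coupled luminescence was imaged as the viability read-out.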

[2] = test system: HEK293; test: as above; details: Five cell lines viability, CellTiter-Glo ATP luminescence, 48-72 h; hits give low values
Summary of the method: as §1

[3] = test system: HaCat; test: as above; details: Five cell lines viability, CellTiter-Glo ATP luminescence, 48-72 h; hits give low values
Summary of the method: as §1

[4] = test system: NIH3T3; test: as above; details: Five cell lines viability, CellTiter-Glo ATP luminescence, 48-72 h; hits give low values
Summary of the method: as §1

[5] = test system: MCC-13; test: qHTS assay to identify novel small-molecules to repurpose for Merkel cell carcinoma treatment (AID 1296009); details: MCC and control cell lines, CellTiter-Glo viability, 72 h; series mostly up to 46 µM
Summary of the method: (§2)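 qHTS format: cells treated with library compounds in DMSO across 8 (NPC) or 11 (MIPE) concentrations. Readout after 72 hr at 37 degree celsius was CellTiter-Glo luminescence.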

[6] = test system: MCC-26; test: as above; details: MCC and control cell lines, CellTiter-Glo viability, 72 h; series mostly up to 46 µM
Summary of the method: as §2

[7] = test system: MKL-1; test: as above; details: MCC and control cell lines, CellTiter-Glo viability, 72 h; series mostly up to 46 µM
Summary of the method: as §2

[8] = test system: MKL-2; test: as above; details: MCC and control cell lines, CellTiter-Glo viability, 72 h; series mostly up to 46 µM
Summary of the method: as §2

[9] = test system: NIH3T3; test: as above; details: MCC and control cell lines, CellTiter-Glo viability, 72 h; at 44.8 µM (top of the series) unless noted
Summary of the method: as §2

[10] = test system: UISO; test: as above; details: MCC and control cell lines, CellTiter-Glo viability, 72 h; series mostly up to 46 µM
Summary of the method: as §2

[11] = test system: PC26; test: qHTS profiling for inhibitors of Plasmodium falciparum proliferation (AID 504749);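 note: 0% = DMSO vehicle and full inhibition = artemisinin control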; details: P. falciparum in erythrocytes, SYBR Green DNA, 72 h; series mostly up to 28.7 µM
Summary of the method: (§3)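 Parasite proliferation within erythrocytes, 72 h exposure. Endpoint: SYBR Green I fluorescence after overnight lysis at room temperature. Controls: 0.29 uM artemisinin, DMSO.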

[12] = test system: PC49; test: as above; details: P. falciparum in erythrocytes, SYBR Green DNA, 72 h; series mostly up to 28.7 µM
Summary of the method: as §3

[13] = test system: SC27B; test: as above; details: P. falciparum in erythrocytes, SYBR Green DNA, 72 h; series mostly up to 28.7 µM
Summary of the method: as §3

[14] = test system: TAB109; test: as above; details: P. falciparum in erythrocytes, SYBR Green DNA, 72 h; series mostly up to 28.7 µM
Summary of the method: as §3

[15] = test system: TAB113; test: as above; details: P. falciparum in erythrocytes, SYBR Green DNA, 72 h; series mostly up to 28.7 µM
Summary of the method: as §3

[16] = test system: TAB165; test: as above; details: P. falciparum in erythrocytes, SYBR Green DNA, 72 h; series mostly up to 28.7 µM
Summary of the method: as §3

[17] = test system: W2; test: as above; details: P. falciparum in erythrocytes, SYBR Green DNA, 72 h; series mostly up to 28.7 µM
Summary of the method: as §3

[18] = test system: HACAT; test: qHTS assay to identify novel small-molecules to repurpose for Merkel cell carcinoma treatment (AID 1296009); details: MCC and control cell lines, CellTiter-Glo viability, 72 h; at 44.8 µM (top of the series) unless noted
Summary of the method: as §2

[19] = test system: HEK293T; test: as above; details: MCC and control cell lines, CellTiter-Glo viability, 72 h; at 44.8 µM (top of the series) unless noted
Summary of the method: as §2
Note: nearly all actives have a fitted effect of over 60% in size.

Cc1ccsc1/C=C/C1=NCCCN1C
inactive: max response [1] 3.4% | max response [2] -1.17% | max response [3] 3.54% | outcome [4] | outcome [5] | outcome [6] | outcome [7] | outcome [8] | outcome [9] | outcome [10]

CCN(CC)CC1CCCCN1CC(=O)N1c2ccccc2C(=O)Nc2cccnc21 (configuration not stated)
inactive: Potency [11] | Potency [12] | Potency [13] | Potency [14] | Potency [15] | Potency [16] | Potency [17] | max response [1] -4.06% | max response [2] 4.03% | outcome [3] | max response [4] 4.32% | outcome [18] | outcome [5] | outcome [6] | outcome [7] | outcome [8] | outcome [10]

Cc1c(C(=O)NCCO)[n+](=O)c2ccccc2n1[O-]
inactive: Potency [11] | Potency [12] | Potency [13] | Potency [14] | Potency [15] | Potency [16] | Potency [17] | outcome [1] | max response [2] 0.33% | outcome [3] | outcome [4] | outcome [18] | outcome [5] | outcome [6] | outcome [7] | outcome [8] | outcome [9] | outcome [10]

O=C(O)Cc1ccc(CCNS(=O)(=O)c2ccc(Cl)cc2)cc1
inactive: Potency [11] | Potency [12] | Potency [13] | Potency [14] | Potency [15] | Potency [16] | Potency [17] | max response [1] 2.04% | max response [2] -7.16% | outcome [3] | max response [4] -0.48% | outcome [18] | outcome [5] | outcome [6] | outcome [7] | outcome [8] | outcome [10]

CC(=O)Nc1ccccc1
inactive: Potency [11] | Potency [12] | Potency [13] | Potency [14] | Potency [15] | Potency [16] | Potency [17] | max response [1] 2.87% | max response [2] -7.78% | outcome [3] | outcome [4] | outcome [18] | outcome [5] | outcome [6] | outcome [7] | outcome [8] | outcome [9] | outcome [10]

CCOc1cc(NC(C)=O)ccc1C(=O)OC
inactive: Potency [11] | Potency [12] | Potency [13] | Potency [14] | Potency [15] | Potency [16] | Potency [17] | max response [1] 3.11% | max response [2] 0.16% | outcome [3] | max response [4] 0.0399% | outcome [18] | outcome [5] | outcome [6] | outcome [7] | outcome [8] | outcome [10]

COC(=O)N/N=C/c1c[n+]([O-])c2ccccc2[n+]1[O-]
inactive: max response [1] 4.42% | outcome [2] | max response [3] -20.3% | max response [4] -11.1% | outcome [19] | outcome [5] | outcome [6] | outcome [7] | outcome [8] | outcome [10]
